Results on 16 molecules are retold here after PubChem BioAssay.

Activity calls are given as the source filed them. The rule behind the calls is not given here.

Sequence of Pantothenate synthetase (Mycobacterium tuberculosis (strain ATCC 25618 / H37Rv)) (P9WIL5 whole entry, looked up): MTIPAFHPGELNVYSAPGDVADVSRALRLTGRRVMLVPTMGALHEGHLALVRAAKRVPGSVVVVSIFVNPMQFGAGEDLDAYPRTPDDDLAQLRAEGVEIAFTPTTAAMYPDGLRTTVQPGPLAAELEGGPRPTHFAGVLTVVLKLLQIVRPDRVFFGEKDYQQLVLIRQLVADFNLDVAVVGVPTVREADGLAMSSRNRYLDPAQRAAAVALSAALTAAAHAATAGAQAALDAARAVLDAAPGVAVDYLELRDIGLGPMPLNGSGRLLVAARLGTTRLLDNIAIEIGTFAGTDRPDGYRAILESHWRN

The assay concerns the target Pantothenate synthetase (Mycobacterium tuberculosis (strain ATCC 25618 / H37Rv)) (UniProt P9WIL5). Description: Coupled enzyme confirmation of inhibitors against recombinant Mtb PanC (AID 375).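 Note: 0% = full reaction with vehicle and 100% = no enzyme background.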 The following applies: coupled enzyme assay; at 10 µM, active compounds read high.
Take `O=C(CN(Cc1ccco1)C(=O)c1cc(=O)[nH]c2ccccc12)Nc1ccccc1Br`: the inhibition was 0% (inactive). To `COc1ccc(C2CNC(=O)C2)cc1OC1CCCC1` (stereo unspecified) belongs 1% (inactive); to `Cc1ccc(S(=O)(=O)C(C#N)c2nc3ccccc3nc2N2CCCCC2)cc1` (stereo unspecified), 2% (inactive); to `C=CCSc1nnc2n(-c3ccccc3OC)c(=O)c3c4c(sc3n12)CCC4`, 0% (inactive).

In the case of `CC12CCC(C(=O)O)(c3nc(C#N)c(C#N)nc31)C2(C)C` (stereo unspecified), the inhibition is 13% (inactive).

`COc1nc(N2CCOCC2)nc(-n2cccc2)n1`: the inhibition was 2% (inactive). To `COc1ccc(S(=O)(=O)N2CCN(S(=O)(=O)c3ccc4c(c3)OCCO4)CC2)cc1C` belongs 0% (inactive); to `COc1ccc(C2=NO[C@@H]3C(=O)N(c4ccc5c(c4)OCCO5)C(=O)[C@H]23)cc1OC`, 3% (inactive); to `O=C(NCC1COc2ccccc2O1)C1CCCN(S(=O)(=O)c2cnc[nH]2)C1` (stereo unspecified), 0% (inactive).

Regarding `Cc1nc2ccc(CCO)cc2s1`, the inhibition is 0% (inactive). Under `CCn1c(=O)cc(OCC(=O)Nc2nc(C)cs2)c2ccccc21` stands 0% (inactive). With `COc1ccc(C2/C(=C(/O)c3ccc(OC(C)C)cc3)C(=O)C(=O)N2CCCN2CCOCC2)cc1` (stereo unspecified), the inhibition is 0% (inactive). To `O=C(NC1CCCCC1)c1ccc(S(=O)(=O)N2CCCCC2)cc1` belongs 0% (inactive). Consider `Cc1cc(C(=O)COC(=O)C2COc3ccccc3O2)c(C)n1CC1CCCO1` (stereo unspecified), for which the inhibition is 0% (inactive).

For `O=C(CCC(=O)N1CCc2ccccc2C1)N1CCN(S(=O)(=O)c2ccccc2)CC1`, the inhibition is 0% (inactive). Under `Cc1cccn2c(=O)c3cc(C(=O)N4CCCc5ccccc54)n(C)c3nc12` stands 0% (inactive).
